Screens: PubChem BioAssay, Broad Institute
DUX4 inh – blocks DUX4-driven transcriptional activation; activity change, negative = inhibition, % (concentration not given with the values); 293T-iDUX4 ZSCAN4-Gaussia luciferase reporter, 24 h; hits give low values; hit rate 0.8% among 37,000;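 active = mean inhibition of at least 10% in the main channel, exceeding the control channel by a set limit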;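 also: 0% = median of neutral control wells and -100% = median of positive control wells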
* hit, by the source's call; ! = not confirmed by another sample. This excerpt belongs to a sample that is enriched for hits.

SMILES	DUX4 inh
COc1ccc2c3c([nH]c2c1)[C@@H](CO)N(Cc1ccccc1F)CC31CN(C(=O)C2CCOCC2)C1	-5.0
Cc1ccc(S(=O)(=O)NCC[C@@H]2CC[C@H](NS(=O)(=O)c3ccccc3Cl)[C@@H](CO)O2)cc1	-1.3
CCCNC(=O)N1CC2(C1)CN(Cc1ccccc1)[C@@H](CO)c1[nH]c3cc(OC)ccc3c12	-10.1*
COc1cccc(CN2C[C@@H]3N[C@H](C2)C3c2ccc(-c3ccncc3)cc2)c1 (some centres not stated)	-25.9*!
O=C(C[C@H]1CC[C@@H](NC(=O)c2ccc3c(c2)OCO3)[C@@H](CO)O1)NCc1ccc(Oc2ccccc2)cc1	-44.8*
C[C@H]1CN([C@@H](C)CO)S(=O)(=O)c2ccc(C#Cc3ccccc3F)cc2O[C@H]1CN(C)C(=O)c1ccc2c(c1)OCO2	-2.8
CCNC(=O)[C@@H]1[C@@H](CO)[C@@H]2Cn3c(ccc(C4=CCCC4)c3=O)[C@@H]2N1C(=O)CC1CC1	1.1
Cc1ccc(S(=O)(=O)N2C[C@@H]3N[C@H](C2)C3c2ccc(-c3cccc(C#N)c3)cc2)cc1 (some centres not stated)	-43.2*!
COc1ccc(S(=O)(=O)N2[C@@H]3CNC[C@H]2C3c2ccc(-c3ccncc3)cc2)cc1 (some centres not stated)	13.1
COc1ccccc1CN1C[C@@H]2N[C@H](C1)C2c1ccc(-c2ccccc2)cc1 (some centres not stated)	-45.8*
C[C@@H]1CN([C@H](C)CO)C(=O)c2c(c3ccccc3n2C)-c2ccccc2CO[C@@H]1CN(C)Cc1ccc(O)cc1	-8.0
O=C(C[C@@H]1C[C@H]2c3cc(NC(=O)Cc4ccncc4)ccc3O[C@H]2[C@H](CO)O1)NCc1cc(F)ccc1F	-3.7
C[C@@H]1CN([C@@H](C)CO)C(=O)c2cc(C#CC(C)(C)O)cnc2O[C@@H]1CN(C)Cc1ccccn1	4.7
CCCC(=O)N1CC2(C1)CN(Cc1ccc(Cl)cc1)[C@H](CO)c1[nH]c3cc(OC)ccc3c12	-80.4*
Cn1cnc(S(=O)(=O)N2CCCCN3[C@H](CO)[C@H](c4ccc(-c5cccc(F)c5)cc4)[C@H]3C2)c1	0.9
Cc1ccccc1-c1ccc([C@@H]2[C@@H](CO)N3CCCCN(S(C)(=O)=O)C[C@H]23)cc1	2.5
COc1cccc(CN2C[C@@H]3N[C@H](C2)C3c2ccc(-c3ccccc3F)cc2)c1 (some centres not stated)	-19.0*!
COc1cccc(S(=O)(=O)Nc2ccc3c(c2)C(=O)N(C)C[C@H](OC)[C@@H](C)CN(Cc2ccccc2F)[C@H](C)CO3)c1	-3.7
CNC(=O)C[C@H]1CC[C@H]2[C@@H](COc3ccc(NC(=O)C4CC4)cc3C(=O)N2C)O1	0.3
CC(=O)N1[C@H](CO)[C@H](c2ccccc2)[C@H]1CNC(=O)c1ccncc1	-3.2
COc1ccccc1S(=O)(=O)N1C[C@@H]2N[C@H](C1)C2c1ccc(-c2ccncc2)cc1 (some centres not stated)	-4.6
CCCNC(=O)[C@@H]1[C@@H](CO)[C@@H]2Cn3c(ccc(-c4cccc(OC)c4)c3=O)[C@H]1N2CCC	12.3
CCNC(=O)Nc1ccc2c(c1)C(=O)N(C)[C@@H]1CC[C@@H](CC(=O)NC3CCCCC3)O[C@@H]1CO2	-5.5
CC(=O)N1[C@@H]2c3ccc(-c4ccccc4)c(=O)n3C[C@H]1[C@H](CO)[C@H]2C(=O)Nc1ccccc1	0.6
O=C(Nc1ccc(Cl)cc1)N1C[C@@H]2[C@H](c3ccccc31)[C@H](CO)N2C(=O)c1ccccn1	3.5
SMILES	DUX4 inh
CCCN1C[C@@H](C)[C@@H](OC)CN(C)C(=O)c2cc(NS(=O)(=O)c3ccccc3)ccc2OC[C@H]1C	6.9
O=C(CN1CCOCC1)N1C[C@@H]2N[C@H](C1)C2c1ccc(-c2ccccc2)cc1 (some centres not stated)	11.3
COc1ccc2c3c(n(C)c2c1)[C@@H](CO)N(C(=O)c1ccccc1)CC31CCN(CC2CC2)CC1	-2.2
COc1cccc(-c2ccc(C3[C@@H]4CN(C(=O)C5CCOCC5)C[C@H]3N4)cc2)c1 (some centres not stated)	12.9
O=S(=O)(c1ccc(F)cc1)N1[C@@H]2CNC[C@H]1C2c1ccc(-c2cccnc2)cc1 (some centres not stated)	4.9
O=C(C1CC1)N1CCCCN2[C@H](CO)[C@H](c3ccc(C#CC4CCCC4)cc3)[C@H]2C1	-0.6
N#Cc1ccc(-c2ccc(C3[C@@H]4CN(C(=O)c5ccncc5)C[C@H]3N4)cc2)cc1 (some centres not stated)	-5.9
CCS(=O)(=O)N1CCCCN2[C@H](C1)[C@@H](c1ccc(-c3ccccc3C)cc1)[C@@H]2CO	8.5
C[C@@H]1CN([C@H](C)CO)C(=O)c2c(c3ccccc3n2C)-c2ccccc2CO[C@H]1CN(C)Cc1ccc(O)cc1	8.4
COc1ccc2c3c([nH]c2c1)[C@H](CO)N(C(=O)Nc1ccc(F)cc1)CC31CN(S(C)(=O)=O)C1	6.9
CNC(=O)C[C@H]1CC[C@@H]2[C@H](COC[C@@H](O)CN2Cc2ccccc2F)O1	3.4
O=S(=O)(c1ccc(F)cc1)N1CCCCN2[C@H](C1)[C@@H](c1ccc(C#CC3CC3)cc1)[C@@H]2CO	-1.8
O=S(=O)(c1ccccc1)N1CCCCN2[C@H](CO)[C@H](c3ccc(C#CC4CCCC4)cc3)[C@@H]2C1	22.9
CN(C)C(=O)c1cccc(-c2ccc(C3[C@H]4CNC[C@@H]3N4S(=O)(=O)c3ccc(Cl)cc3)cc2)c1 (some centres not stated)	15.6
CO[C@H]1CN(C)C(=O)c2ccc(NC(=O)c3ccccc3)cc2OC[C@@H](C)N(C(=O)C2CC2)C[C@H]1C	-6.0
COC(=O)C[C@@H]1CC[C@H]2[C@H](COc3ccc(NS(=O)(=O)c4ccccc4F)cc3C(=O)N2C)O1	0.1
CCCC(=O)N1CCC2(CC1)CN(Cc1ccncc1)[C@@H](CO)c1[nH]c3cc(OC)ccc3c12	1.7
COCCNC(=O)C[C@@H]1C[C@H]2c3cc(NC(=O)NC4CCCC4)ccc3O[C@H]2[C@@H](CO)O1	-5.6
Cc1ccccc1-c1ccc([C@@H]2[C@@H](CO)N3CCCCN(S(=O)(=O)Cc4ccccc4)C[C@H]23)cc1	-45.3*
COc1ccc2c3c(n(C)c2c1)[C@@H](CO)NCC31CCN(C(C)=O)CC1	6.3
COc1ccc2c3c([nH]c2c1)[C@H](CO)N(Cc1cc(F)ccc1F)CC31CN(C(=O)C2CCC2)C1	-73.8*
CN(C)C(=O)C[C@H]1CC[C@@H]2[C@@H](COc3ccc(NC(=O)Nc4cccc(Cl)c4)cc3C(=O)N2C)O1	-1.5
COc1cccc(-c2ccc(C3[C@H]4CNC[C@@H]3N4Cc3ccccc3F)cc2)c1 (some centres not stated)	7.1
C[C@H](O)C#Cc1ccc([C@@H]2[C@H](CO)N3CCCCN(S(=O)(=O)c4ccccc4)C[C@@H]23)cc1	0.5
COc1ccc2c3c(n(C)c2c1)[C@H](CO)N(CC1CC1)CC31CN(C(=O)NC2CCCC2)C1	2.3
COc1ccccc1C(=O)Nc1ccc2c(c1)C(=O)N(C)[C@H]1CC[C@@H](CC(=O)NCCc3ccncc3)O[C@H]1CO2	-5.7
C[C@H]1CN([C@@H](C)CO)C(=O)c2ccccc2-c2ccccc2CO[C@H]1CN(C)Cc1cccc2c1OCCCO2	-0.2
